This note sets out measurements from ChEMBL document CHEMBL1157539, “Thousands of chemical starting points for antimalarial lead identification” (Nature, 2010).

Usually Inhibition stands for how much of the control response was suppressed. A lower Inhibition goes with little suppression.

The assay relates to Plasmodium falciparum. Put plainly: GSK_TCMDC: Inhibition of Plasmodium falciparum 3D7 in whole red blood cells, using parasite LDH activity as an index of growth. Test compounds present at 2uM. It is filed as functional.
Regarding `Cc1[nH]c(C)c(-c2ccc(Oc3ccc(Cl)cc3)cc2)c(=O)c1Br`, the Inhibition is reported as 97%.
In the case of `CN1CCN(c2cc3c(Nc4ccc5c(cnn5Cc5ccccc5)c4)ncnc3cn2)CC1`, the Inhibition turned out to be 88%.
For `CC(C)CNCc1cccc(-c2ccc(CN(CCCN3CCN(C)CC3)C(=O)/C=C/c3ccccc3)cc2)c1.O=C(O)C(F)(F)F`, the Inhibition was found to be 92%.
`O=C(Nc1ccccc1)NC1CCN(CCC2(c3ccc(Cl)c(Cl)c3)COCN(C(=O)c3ccccc3)C2)C1` (stereo not drawn) had an Inhibition of 92%.
The figure for `Cc1cc(C(=O)NC2CCN(Cc3ccccc3)CC2)ccc1-c1nc2cc(Cl)c(Cl)cc2[nH]1` is 96%; for `Cc1ccc(-c2cc(C(=O)Nc3ccc(S(=O)(=O)N4CCOCC4)cc3)[nH]n2)c(O)c1C` it is 91%; for `CC1(C)CCC(C)(C)c2c1ccc(C1CCN(CCCCNC(=O)c3ccc(-c4ccc(Cl)cc4)cc3)CC1)c2O` it is 100%.
The figure for `O=C(c1cccc(-c2noc(C(F)(F)F)n2)c1)N1CCN(C(=O)c2ccc3cc[nH]c3c2)CC1` is 94%; for `CCCN1CCN(CCNC(=O)c2cccc(Nc3nccc(Nc4ccc(Oc5ccccc5)cc4)n3)c2)CC1` it is 99%.
The same measure for `O=C(Nc1cccnc1)c1cc(-c2cccnc2)nc2ccc(Cl)cc12`: 97%; for `C=Cc1c(C2CCN(CCCCNC(=O)c3ccc(-c4ccc(C#N)cc4)cc3)CC2)ccc2c1CCCC2`: 94%.
`C[C@H](Cc1ccc(OCCCCCCOc2ccc(C[C@@H](C)N[C@H](C)c3ccccc3)cc2)cc1)NC[C@H](O)c1cccc(Cl)c1.Cl` had an Inhibition of 99%.
For the compound `COCCN(C)CCCOc1cc2c(cc1OC)ncn2-c1cc(OCc2ccccc2C(F)(F)F)c(C(N)=O)s1.Cl`, the Inhibition was found to be 98%.
